# High-throughput results deposited in PubChem by National Center for Advancing Translational Sciences (NCATS).
# Pf growth 48h = Primary qHTS for delayed death inhibitors of the malarial parasite plastid, 48 hour incubation; P. falciparum luciferase growth in erythrocytes, 48 h; Potency, µM (doses to about 28.7 µM), inactives show at the highest dose activity change, negative = inhibition, most hits filed as inhibitors; actives 5.9% (n = 310,000); AID 504832, 2011; further: potency means the concentration at half of the fitted maximal effect; on the % scale 0 is the no-effect control and ±100 the full control effect
#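 In quantitative HTS format, infected erythrocytes bearing luciferase-reporter parasites were treated for a single generation at 37 C. Luminescence after adding detection reagent served as the growth measure.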
# HCMV inh = qHTS Assay for inhibitors of the human cytomegalovirus (HCMV); activity change, negative = inhibition, % at 57.5 µM; HFF cells, HCMV-luciferase reporter, 72 h; stronger effect = lower value; actives 4.5% (n = 410,000); in the data active means activity change below about -60%; inconclusive means no clear call, values can overlap the other calls; inactive means above about -39%; further: on the % scale 0 is the no-effect control and ±100 the full control effect
#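 Two compound doses tested in HFFs infected with HCMV-luciferase, MOI 1 PFU/cell, 72 h at 37C. Lysate luminescence read with OneGlo; data normalized against buffer-only and 10uM Salinomycin inhibitor controls.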
# HCV inh = qHTS Assay for Inhibitors of Hepatitis C Virus (HCV); Huh7.5.1 HCVcc-Cre infection, luciferase reporter, 44 h; Potency, µM (top dose mostly 41.8 µM), for inactives: at the top dose activity change, negative = inhibition, actives largely listed as inhibitors; actives 3.4% (n = 340,000); AID 651820, 2012; further: potency means the concentration at half of the fitted maximal effect; on the % scale 0 is the no-effect control and ±100 the full control effect
#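 HCVcc-Cre virus at an moi near 0.5 was added right after compound to cells cultured 4 h from seeding (1,000 cells/well). Luciferase activity was determined 44 h later, 15 min after substrate addition at RT.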
# SARS PLP yeast = qHTS of Yeast-based Assay for SARS-CoV PLP; S. cerevisiae expressing SARS-CoV PLpro, growth rescue; Potency, µM (doses to about 32.9 µM), for the others: at the highest dose activity, positive = growth rescue, usual class: activators; actives 0.19% (n = 330,000); calls by dose curve; further: potency means the concentration at half of the fitted maximal effect; 0% is about no effect; nearly all actives have a fitted effect of over 55% in size
# Pf growth 96h = Primary qHTS for delayed death inhibitors of the malarial parasite plastid, 96 hour incubation; P. falciparum luciferase reporter growth, 96 h; Potency, µM (titrated, usually from 28.7 µM), for the others: top-dose activity change, negative = inhibition, most hits filed as inhibitors; AID 504834, 2011; actives 6.9% (n = 320,000); further: potency means the concentration at half of the fitted maximal effect; on the % scale 0 is the no-effect control and ±100 the full control effect
#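 Parasite growth measured via integrated firefly luciferase reporter in P. falciparum. Infected erythrocytes at 2% hematocrit, 0.05% parasitemia final were treated 96 hours at 37 C under 5% CO2, and luminescence was read.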
# Sm TGR block = qHTS Assay for the Inhibitors of Schistosoma Mansoni Peroxiredoxins | Schistosoma mansoni thioredoxin glutathione reductase (TGR), Q962Y6 | purified TGR, DTNB reduction, TNB absorbance 405 nm | Potency, µM (doses to about 114 µM), for the others: top-dose activity change, negative = inhibition, hits mostly inhibitors | actives 3% (n = 360,000) | AID 485364, 2010; further: potency means the concentration at half of the fitted maximal effect; on the % scale 0 is the no-effect control and ±100 the full control effect; nearly all actives have a fitted effect of over 60% in size
#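 First, TGR (20 nM dispensed) and NADPH were mixed with compound. Second, a 15 min room-temperature incubation followed. Third, further NADPH and then DTNB were added to start the reaction. Finally, TNB absorbance was monitored kinetically.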
# Numbers without * were called inactive; i = inactive; ? = inconclusive; . = not tested or not shown; [ ] = remark or other dose. A selection: hits, their analogues and other compounds. The true share with any hit is near 15%. Unless noted, the call rests on the fitted dose curve; in most records, active means well fitted curve in the direction sought with a large enough effect; inconclusive means small, poorly fitted or top-dose-only effect, or another doubt; inactive means no such curve, though single readings can be large; an effect the other way counts as inactive or inconclusive.
SMILES,Pf growth 48h,HCMV inh,HCV inh,SARS PLP yeast,Pf growth 96h,Sm TGR block
CC(C)(C)S(=O)N1Cc2cc(C(=O)N[C@@H]3CCN(Cc4ccccc4)C3)nc(-c3cccc(-c4cc5ccccc5o4)c3)c2[C@@H]1CCO (stereo not given in full),.,-6.9,.,.,.,.
C[C@@H]1CN([C@H](C)CO)C(=O)CCCn2nncc2CO[C@H]1CN(C)Cc1ccc(C(F)(F)F)cc1,.,-14.3,.,.,.,.
Cc1cc(C)c(O)c(-c2cc(C(=O)Nc3ccc(S(=O)(=O)N4CCOCC4)cc3)[nH]n2)c1,5.86µM*,-76.2*,10µM*,2.4%,.,-13.0%
COc1ccc(CCNC(=S)Nc2ccccc2)cc1,10.4µM*,-35.1,?,-0.9%,?,-21.7%
CCN(CC)c1ccc(N=Nc2ncn[nH]2)cc1,197.0%,37.6,-8.9%,-6.7%,39.1%,-4.3%
Cc1nn(CC(=O)O)c(C)c1C,6.6%,-89.8*,10.0%,8.0%,.,0.0%
OC1(c2ccc(OC(F)F)cc2)CSC(=Nc2cccnc2)N1C1CC1 (stereo not given),?,-30.4,31.6µM*,-7.4%,?,?
Cc1ccc(NC(=S)NCCc2c[nH]c3ccccc23)c(C)c1,?,-89.7*,?,-4.8%,?,5.5%
Cc1ccc2[nH]c3c(N4CCN(Cc5ccccc5)CC4)ncnc3c2c1,1.65µM*,-106.5*,?,-3.0%,.,-2.4%
CCOC(=O)c1c(NC(=O)CSc2nnc(C)s2)sc2c1CCCCC2,-17.4%,13.3,10µM*,-9.0%,16.6%,-23.4%
COc1cc(C(C[N+](=O)[O-])c2c(C)[nH]c3ccccc23)cc(OC)c1OC (stereo not given),13.1µM*,74.4,?,-1.4%,12.5%,-24.2%
C#CCOc1ccc(C2C(C(=O)OC)=C(C)NC3=C2C(=O)c2ccccc23)cc1OCC (stereo not given),.,?,.,.,.,-24.7%
COCCCNC(=O)CS(=O)Cc1nc(-c2cccc(C)c2)oc1C (stereo not given),.,2.5,.,.,.,?
Cc1ccc(CNC(=O)C2CCC(=O)N(Cc3ccccc3F)C2)s1 (stereo not given),0.0%,120.2,-18.5%,0.6%,-20.4%,-26.1%
CCN1C(=O)N(CC)C2C1N(CO)C(=O)N2CO (stereo not given),12.7%,7.6,2.5%,-9.1%,16.2%,2.7%
Cn1nccc1C(=O)NCc1ccc2c(c1)CCN2C(=O)c1ccc(Cl)cc1,.,-15.4,.,.,.,-0.2%
CCOc1cc(/C=N/Nc2nc(C)cc(=O)[nH]2)ccc1O,?,63.7,8.7%,0.5%,6.6%,-8.0%
Cc1sc2c(c1C)C(O)=C(C(=O)Nc1ccccc1)S(=O)(=O)N2C,-9.3%,47.9,7.6%,-2.5%,?,3.55µM*
C(#CCN1CCCC1)CC(c1ccccc1)c1ccccc1,?,?,?,-0.2%,i,-16.2%
COc1ccc(Cn2c(CCC(=O)Nc3ccc(OC)c(Cl)c3)nc3cccnc32)cc1,.,-3.2,.,.,.,-4.3%
Cc1ccc(-c2ccc([C@H]3[C@@H]4C=CCC[C@@]4(C)C(=O)N3Cc3ccccc3)c(F)c2)cc1,?,87.2,-13.9%,-1.7%,13.1µM*,9.4%
Cn1cc(C=CC(=O)O)c2nccnc21,.,-61.7*,.,.,.,.
O=C(Nc1ccc(CN2CCCCC2)cc1)Nc1ccc(Br)cc1Cl,?,-61.7*,15.8µM*,0.6%,12.8%,7.7%
CN1CCC(=NNc2ccc(S(=O)(=O)N3CCOCC3)cc2[N+](=O)[O-])CC1,26.6%,?,-23.2%,?,-3.8%,?
Cc1ccc(NC(=O)c2nc(S(=O)(=O)Cc3ccccc3)ncc2Cl)cc1,49.9%,-97.8*,?,-17.8%,25.3%,3.16µM*
SMILES,Pf growth 48h,HCMV inh,HCV inh,SARS PLP yeast,Pf growth 96h,Sm TGR block
COc1cc(C(C(=O)NC2CCCCC2)N(C(=O)Cc2c[nH]c3ccccc23)c2ccccc2C)cc(OC)c1OC (stereo not given),13.1µM*,69.9,17.8%,-1.7%,?,-3.1%
COc1ccccc1NC(=O)COc1ccc(CO)cc1Cl,170.3%,44.5,10µM*,-13.8%,.,-10.0%
CC(C)C1C(=O)N(Cc2cn(CCC3OCCO3)nn2)CCS(=O)(=O)N1Cc1ccc(-c2ccc(F)cc2Cl)cc1 (stereo not given),.,-8.5,.,.,.,.
COC(=O)COc1cccc(NC(=O)c2cccc(C)c2)c1,9.5%,4.3,-9.9%,0.3%,10.4µM*,.
CSCCC1NC2(C(=O)Nc3c(Cl)cccc32)[C@@H]2C(=O)N(C3CCCC3)C(=O)[C@H]12 (stereo not given in full),?,2.0,8.2%,-0.9%,10.4µM*,-18.7%
Cc1ccc(Cl)c2sc(N3CCN(C(=O)c4ccco4)CC3)nc12,?,9.9,?,-16.5%,?,4.6%
Cc1ccc(C2(C(F)(F)F)N=C3Sc4cc(C)ccc4N3C(=O)N2)cc1 (stereo not given),101.1%,?,.,-9.3%,?,-0.6%
Cc1cc(Nc2ccc(C)c(C)c2)c2ccccc2n1,?,-63.3*,?,-0.4%,?,-9.8%
NC(=O)c1cc(N2C(=O)C=CC2=O)ccc1Cl,2.33µM*,.,.,-10.6%,0.0%,0.398µM*
CN(CC(=O)Nc1ccccc1Cl)C(=O)CN1C(=O)C2CC=CCC2C1=O (stereo not given),.,2.4,5.5%,0.7%,.,.
Nc1ccc(-c2nc3ccc(N)cc3o2)cc1,.,35.2,-29.5%,-20.3%,81.8%,5.2%
COc1ccc(CC(=O)N2CC3ON=C(c4c(F)cccc4Cl)C3C2)cc1 (stereo not given),.,52.5,.,.,.,.
CCOC(=O)CC(S(=O)(=O)c1ccccc1)S(=O)(=O)c1ccccc1,.,-20.3,.,.,.,.
COc1ccc(CCNC(=O)CN(c2ccccc2OC)S(=O)(=O)c2ccc(C)cc2)cc1,4.15µM*,41.1,?,0.3%,99.7%,3.7%
CCCCCCN(C(=O)CCCCCN1C(=O)NC(c2ccc(-c3ccccc3)cc2)C(C(=O)OCc2ccccc2)=C1C)C(C(=O)NCCCC)c1ccc(-c2ccccc2)cc1 (stereo not given),0.828µM*,7.3,.,-3.3%,0.262µM*,9.5%
O=C1NC(=O)N(Cc2ccco2)C(=O)/C1=C/C=C/c1ccco1,11.8%,?,-1.1%,-0.6%,?,2µM*
